# Experimental data taken from PubChem BioAssay (NCI).
# About 83,000 compounds went through this panel and 20% of them were active in at least one assay; those are over-represented in the sample as a whole.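 Results are percent growth after 48 hours of single-concentration exposure. 100 means growth as in untreated cells, lower positive values show inhibition; negative values down to -100 show cell death.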 Values without a mark were called inactive. The source made the active and inactive calls. Rule for the calls: active = growth percent below 10; inactive = the rest.
# System: MDA-MB-468 breast
# Assay: NCI-60 one-dose screen, 48 h (100 = growth as untreated, 0 = no growth, -100 = all killed)
# Settings: 10 µM unless noted
row,SMILES,growth
1,O=C(CNC(=O)c1cccc2ccccc12)Nc1ccccc1Oc1ccccc1,19.7%
2,CN(C)CCOc1ccc(-c2nc3sccn3c2-c2ccnc(S(C)(=O)=O)n2)cc1,98.8%
3,O=C(c1ccc(Cl)cc1Cl)N1CCOCC1,99.5%
4,CC1=C(C(=O)OCC2CCN(C(=O)OC(C)(C)C)CC2)[C@@H](c2cccc(C#N)c2)C2=C(CC(C)(C)CC2=O)N1,52.2%
5,Cc1ccc(NC(=O)N[C@@H](Cc2cc(F)cc(F)c2)C(=O)NC2C(=O)N3C[C@H](O)C[C@H]3C(=O)N3CCCC[C@H]3C(=O)N[C@@H](CO)C(=O)N3C[C@H](C)C[C@H]3C(=O)O[C@H]2C)c(F)c1 (stereo partly specified),-2.72% (active)
6,CC(C)c1cc(CNc2nc(Nc3cc(C4CC4)[nH]n3)cc(N3CCN(C)CC3)n2)on1,-34.8% (active)
7,N/C(=N\c1nc2c(Cl)cccc2s1)C(Cl)(Cl)Cl,22.6%
8,C=C1C(=O)O[C@H]2[C@H]1CC/C(CNS(=O)(=O)c1cccc3ccccc13)=C\CC[C@@]1(C)O[C@@H]21,1.44% (active)
9,Nc1ccc(C2=Nc3cccc4cccc(c34)S2)cc1,0.26% (active)
10,O=C(O)c1ccc2c(c1)C(=O)N(Cc1ccccc1)C2=O,96.2%
11,CN(Cc1ccccc1)S(=O)(=O)/N=C1\NC(=O)NC1=C(Cl)Cl,22.3%
12,N#Cc1c2ccccc2c2n1-c1ccccc1OC(c1ccccc1)C2=O (stereo unspecified),65.7%
13,Cc1ccc(C(=O)Nc2ccc(Cl)cc2C(=O)NCc2ccccc2)cc1,83%
14,C/C(=N\O)C(=O)NCCCCCC(=O)Nc1ccccc1,114%
15,COc1ccc(-n2nc(C)c3c(Nc4ccc(NC(=O)Nc5c(Cl)cccc5Cl)cc4)ncnc32)cc1,27.9%
16,C=C1CC[C@@H]2[C@](C)(COC(C)=O)[C@H](OC(C)=O)CC[C@@]2(C)[C@@H]1CC(Nc1ccc(S(=O)(=O)Nc2nccc(C)n2)cc1)C1=CCOC1=O (stereo partly specified),-45.8% (active)
17,NC(=O)c1c(NC(=O)c2cccc(C(F)(F)F)c2)sc2c1CCC(=O)C2,-38.1% (active)
18,FC(F)(F)c1cccc(-n2nnc3cnc(Nc4ccc(N5CCCCC5)cc4)nc32)c1,68.7%

row,SMILES,growth
1,CC(C)(C)OC(=O)CN1CCc2c(sc3ncnc(N4CCN(c5ccc(F)cc5)CC4)c23)C1,92.3%
2,OCC(Nc1ncnc2ccc(-c3cnc4cnccn34)cc12)c1ccccc1 (stereo unspecified),-2.48% (active)
3,COc1ccc(Oc2nc(Nc3ccc(N4CCOCC4)cc3)ncc2NC(=O)Nc2cccc(OC)c2)cc1,90.1%
4,CCN(CC)CCCNc1cccc2c(C)cc(OC)nc12,74.8%
5,Cc1c2ccncc2c(C)c2c1c1ccccc1n2CCCCCC(=O)O,86.3%
6,N#C/C(=C\c1ccc(Br)cc1)n1nnc2cccc(F)c21,-0.554% (active)
7,COc1ccc2sc(N(Cc3cccnc3)C(=O)c3ccc(C#N)cc3)nc2c1,73%
8,CNc1ncc(-c2ccc(C(F)(F)F)cc2)c(NC2CCCCCC2)n1,74.9%
9,CC1/C=C/C=C/C=C/C=C/C=C/C=C/C=C/C(O[C@@H]2O[C@H](C)[C@H](O)[C@@H](O)[C@@H]2N)CC(O)C(C(=O)O)C(O)CC(=O)CC(O)CC(O)CC(O)CC(=O)CCCC(=O)CC(=O)OC1C(C)CC(C)C(O)CC(=O)c1ccc(N)cc1 (stereo partly specified),-89.7% (active)
10,COc1ccc(-c2nc3c(c(-c4ccc(Cl)cc4)nn3-c3ccccc3)c(-c3ccccc3)c2C#N)cc1,108%
11,Nc1c(C(=O)Nc2cccc(Cl)c2)sc2nc3c(cc12)C(=O)CCC3,-10.6% (active)
12,COc1ccc(Cn2nc(-c3ccccc3)c3c2CCc2cnoc2-3)cc1,43.1%
13,N#CCCN1CCN(CCC#N)C1=S,119%
14,CC(=O)C[n+]1ccc(C)cc1Sc1ccccc1C,82%
15,C#Cc1cccc(Nc2ncnc3cc(OCCOC)c(OCCOC)cc23)c1,-4.78% (active)
16,N#C/C(=C\c1ccc(-c2cc(C(F)(F)F)ccc2Cl)o1)c1nc(-c2ccco2)cs1,-3.16% (active)
17,CCCCCCC(C)c1ccccc1O (stereo unspecified) (tested in a mixture with another compound),124%
18,O=S(=O)(NCCCNc1nccc(-c2c(-c3ccc(F)c(O)c3)nc3sccn23)n1)c1ccccc1,82.4%
